This is a sample that favours compounds with a hit; in the whole collection about 1.1% have one here.
MBNL1 CUG block: blocks human MBNL1 binding to CUG repeat RNA; actives 0.036% (n = 280,000); Potency, µM (doses to about 57.5 µM), inactives show at the highest dose activity change, negative = inhibition, actives largely listed as inhibitors; Q9NR56; TR-FRET MBNL1-His/biotin-(CUG)12 binding, 665/545 ratio; active means well fitted inhibition curve with a large enough effect in the signal ratio, with a control signal flat, not every such curve was filed as active; inconclusive means small, poorly fitted or top-dose-only effect, or effect the other way, or a change in a side signal; inactive means no such curve, though single readings can be large or run the other way; the % refers to the signal ratio; further: potency means the concentration at half of the fitted maximal effect; on the % scale 0 is the no-effect control and ±100 the full control effect
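Ratiometric TR-FRET (665 over 545 nm, excitation 340 nm) tracks disruption of MBNL1-His/biotin-(CUG)12 complex after 60 min at room temperature, with compounds at 92 nM to 58 uM final.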
Mito fusion yeast: inhibitors of mitochondrial division or activators of mitochondrial fusion; S. cerevisiae fusion-defective mutant growth rescue, CellTiterGlo 48 h; Potency, µM (top dose mostly 46.1 µM), inactives show top-dose growth rescue (activation), hits mostly activators; actives 0.23% (n = 320,000); AID 485298; active means well fitted activation curve with a large enough effect; inconclusive means small, poorly fitted or top-dose-only effect; inactive means no such curve, though single readings can be large or run the other way; further: potency means the concentration at half of the fitted maximal effect; % of control where 0% means no effect; nearly all actives have a fitted effect of over 45% in size
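Yeast fusion mutant, YPEG (non-fermentable carbon), compound, 48 h at 37C non-permissive; CellTiterGlo added, 10 min RT, luminescence read. Rescued growth = division inhibition.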
Six1-Eya2 inh: blocks human Six1 binding to Eya2; Q15475+O00167; AlphaScreen GST-Six1/His-Eya2 binding, biochemical; hits give low values; activity change, % (test concentration not listed); actives 0.56% (n = 360,000); further: on the % scale 0 is the no-effect control and ±100 the full control effect
Target sequence (O00167 whole entry, looked up): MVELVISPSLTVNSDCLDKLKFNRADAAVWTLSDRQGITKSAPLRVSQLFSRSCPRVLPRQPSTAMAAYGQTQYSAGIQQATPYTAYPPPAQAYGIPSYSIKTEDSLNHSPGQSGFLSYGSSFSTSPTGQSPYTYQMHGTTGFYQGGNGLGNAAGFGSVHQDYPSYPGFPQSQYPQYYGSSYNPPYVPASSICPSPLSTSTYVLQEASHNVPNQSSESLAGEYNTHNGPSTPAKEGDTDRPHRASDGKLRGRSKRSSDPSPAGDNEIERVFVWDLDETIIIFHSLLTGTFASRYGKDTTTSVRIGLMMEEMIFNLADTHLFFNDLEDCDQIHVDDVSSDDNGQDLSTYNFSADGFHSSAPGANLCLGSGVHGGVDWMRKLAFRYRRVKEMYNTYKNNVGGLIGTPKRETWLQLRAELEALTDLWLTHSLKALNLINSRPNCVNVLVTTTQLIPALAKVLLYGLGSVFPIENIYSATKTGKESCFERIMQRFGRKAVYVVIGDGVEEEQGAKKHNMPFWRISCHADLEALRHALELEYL
Target sequence (Q15475 whole entry, looked up): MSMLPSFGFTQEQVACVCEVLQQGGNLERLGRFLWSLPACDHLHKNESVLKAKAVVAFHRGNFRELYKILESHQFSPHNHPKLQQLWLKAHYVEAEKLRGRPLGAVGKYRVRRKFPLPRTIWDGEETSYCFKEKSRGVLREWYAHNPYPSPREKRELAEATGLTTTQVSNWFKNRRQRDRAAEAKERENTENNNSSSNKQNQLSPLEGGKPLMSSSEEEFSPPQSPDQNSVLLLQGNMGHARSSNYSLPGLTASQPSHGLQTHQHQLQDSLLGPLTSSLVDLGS
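AlphaScreen luminescence read after one hour at 37 °C in darkness. Pin-transferred compounds met GST-Six1 and His-Eya2 protein (5X stock 250 nM/500 nM) plus glutathione donor and Ni-chelate acceptor beads (5X, 50 ug/mL).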
uPA generation: inhibitors of cell surface uPA generation. cell surface uPA generation assay, qHTS. Potency, µM (titrated, usually from 38.3 µM), inactives show at the highest dose activity change, negative = inhibition, actives largely listed as inhibitors. actives 0.31% (n = 330,000); active means well fitted inhibition curve with a large enough effect; inconclusive means small, poorly fitted or top-dose-only effect; inactive means no such curve, though single readings can be large or run the other way; tested in mouse RAW 264.7 cells; further: potency means the concentration at half of the fitted maximal effect; on the % scale 0 is the no-effect control and ±100 the full control effect; nearly all actives have a fitted effect of over 55% in size
CtBP-E1A inh: blocks the CtBP interaction with E1A; actives 0.49% (n = 340,000); activity change, % (concentration not given with the values); AlphaScreen GST-E1A/His-CtBP binding, 1536-well; hits give low values; AID 651724; further: on the % scale 0 is the no-effect control and ±100 the full control effect
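Homogeneous bead-based format: GST-tagged E1A captured on glutathione donor beads, His-tagged CtBP on nickel acceptor beads; compounds precede bead addition by 2 h at 37 °C.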
* = called active by the depositor; [ ] = dose if it differs, or a comment. Unless noted, no stated cut-off is given here; in the data, active means activity change below about -65%; inconclusive means mostly about -30% to -63%; inactive means weaker than that.

C=CCc1c(C)nc(C)nc1N/N=C/c1ccc([N+](=O)[O-])cc1 was read as MBNL1 CUG block inconclusive, Mito fusion yeast -1%, Six1-Eya2 inh -4, uPA generation 5% and CtBP-E1A inh -12.
CC(=O)N1CCC(c2nc3ccccc3n2C(C)C(=O)NCc2ccccc2)CC1 (stereo not given) was read as Six1-Eya2 inh 3 and CtBP-E1A inh 2.
For Cc1cc(C)c(C(=O)OCC(=O)Nc2cccc(S(=O)(=O)N3CCCCC3)c2)c(C)c1 the results were Mito fusion yeast 1%, Six1-Eya2 inh -11, uPA generation 8.9µM* and CtBP-E1A inh 1.
`CC(=NNC(=S)Nc1ccccc1)c1ccccn1` gave Six1-Eya2 inh -89* and CtBP-E1A inh inconclusive.
For Cc1ccc(C(=O)NN2C(=O)/C(=C/c3cn(C)c4ccccc34)SC2=S)cc1 the results were MBNL1 CUG block 13%, Mito fusion yeast 1%, Six1-Eya2 inh 2, uPA generation 0% and CtBP-E1A inh 1.
For Cc1cc(C)nc(SCc2ccc(C(=O)N/N=C/c3cccc(O)c3O)cc2)n1 the results were MBNL1 CUG block inconclusive, Mito fusion yeast 3%, Six1-Eya2 inh -95*, uPA generation -18% and CtBP-E1A inh -96*.
O=C(Oc1ccc(Cl)c2cccnc12)c1ccco1 was read as MBNL1 CUG block 13%, Mito fusion yeast 0%, Six1-Eya2 inh -88*, uPA generation -5% and CtBP-E1A inh -83*.
Screening Cc1ccc(NC(=S)NNC(=O)c2nn(C)cc2Cl)cc1 returned MBNL1 CUG block -3%, Mito fusion yeast -3%, Six1-Eya2 inh -18, uPA generation 2% and CtBP-E1A inh -28.
`O=S(=O)(c1ccccc1F)N1CCN(CCOc2ccccc2)CC1` gave Mito fusion yeast 3%, Six1-Eya2 inh -8 and uPA generation 7%.
For Cc1ccc(-c2nnc(Nc3cccc(C(F)(F)F)c3)c3ccccc23)cc1S(=O)(=O)N1CCOCC1 the results were Mito fusion yeast 4%.
`O=C1NC[C@H](CCCCN2C[C@H](Cc3ccccc3)N(CCC3CCCCC3)C(=O)C2=O)N(CCc2ccccc2)C1=O` gave Six1-Eya2 inh 2 and CtBP-E1A inh 1.
Screening CC1(C(=O)NCc2ccccc2)CSCC(=O)N1CC(F)(F)F (stereo not given) returned Six1-Eya2 inh -6 and CtBP-E1A inh -4.
COc1ccc(/C=N/NC(=O)c2ccccc2)cc1CN1CCN(c2ccc(F)cc2)CC1 was read as MBNL1 CUG block -3%, Mito fusion yeast -3%, Six1-Eya2 inh -1, uPA generation 4% and CtBP-E1A inh -3.
For COc1ccc(CCn2nnnc2C2(c3ccc(C)cc3)CC2)cc1 the results were Mito fusion yeast 21µM*.
`Cc1cc(C(=O)COC(=O)c2ccccc2O)c(C)n1CC1CCCO1` (stereo not given) gave Mito fusion yeast 16%, Six1-Eya2 inh -16, uPA generation inconclusive and CtBP-E1A inh -15.
For COc1ccc(/C=C/C(=O)Oc2ccc(C)cc2)cc1 the results were MBNL1 CUG block 7%, Mito fusion yeast 3%, Six1-Eya2 inh -2, uPA generation -19% and CtBP-E1A inh -70*.
For Cc1ccc(-n2cnnn2)cc1S(N)(=O)=O the results were Mito fusion yeast 2%.
`COc1ccc(-c2n[nH]c3c2CN(C(=O)c2ccc(OC)c(OC)c2)CC3)cc1` gave MBNL1 CUG block -4%, Mito fusion yeast 1%, Six1-Eya2 inh -7 and uPA generation 3.2µM*.
Screening Cc1ccnc2c1ccc1ccccc12 returned MBNL1 CUG block -7%, Mito fusion yeast -6%, Six1-Eya2 inh 1, uPA generation 5% and CtBP-E1A inh 2.
For CCOc1cc(/C=N/NC(=O)CN(CCc2ccccc2)S(=O)(=O)c2ccc(NC(C)=O)cc2)ccc1O the results were Mito fusion yeast -5%, Six1-Eya2 inh -75*, uPA generation -14% and CtBP-E1A inh 0.
Screening O=C(Nc1nc(-c2ccccn2)cs1)c1cccc(-n2cnnn2)c1 returned MBNL1 CUG block 6%, Mito fusion yeast -2%, Six1-Eya2 inh -92* and uPA generation inconclusive.

Screening results (PubChem)
